Source: paper PMC5540273 (PLoS ONE, 2017)

Key:
Conditions in all cases: concentration: 1 μM, replicates: in singlicate; n = 1
TNNI3K = test system: TNNI3K
TRKA = test system: T1, TRKA
T1 construct: gene NTRK1

TRKB = test system: TRKB
TRKC = test system: T2, TRKC
T2 construct: gene NTRK3

TRPM6 = test system: TRPM6
TSSK1B = test system: TSSK1B
TSSK3 = test system: TSSK3
TTK = test system: TTK
TXK = test system: TXK
[1] = test system: TYK2(JH1domain-catalytic)
[2] = test system: TYK2(JH2domain-pseudokinase)
TYRO3 = test system: TYRO3
ULK1 = test system: ULK1
ULK2 = test system: ULK2
ULK3 = test system: ULK3
VEGFR2 = test system: T3, VEGFR2
T3 construct: gene KDR

VPS34 = test system: T4, VPS34
T4 construct: gene PIK3C3

VRK2 = test system: VRK2
WEE1 = test system: WEE1
WEE2 = test system: WEE2
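Note: KINOMEscan kinase panel screen.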

SMILES | %Inh (TNNI3K) | %Inh (TRKA) | %Inh (TRKB) | %Inh (TRKC) | %Inh (TRPM6) | %Inh (TSSK1B) | %Inh (TSSK3) | %Inh (TTK) | %Inh (TXK) | %Inh [1] | %Inh [2] | %Inh (TYRO3) | %Inh (ULK1) | %Inh (ULK2) | %Inh (ULK3) | %Inh (VEGFR2) | %Inh (VPS34) | %Inh (VRK2) | %Inh (WEE1) | %Inh (WEE2)
Cl.c1ccc(-c2ccc3c(Nc4ccc5[nH]ccc5c4)ccnc3c2)nc1 [GW440138] | 0% | 0% | 9% | 23% | 0% | 0% | 5% | 0% | 0% | 29% | 27% | 0% | 0% | 0% | 6% | 98.3% | 0% | 40% | 8% | 6%
COc1cccc(C(=O)Nc2cccc(Oc3ccc4nc(NC(=O)C5CC5)cn4n3)c2)c1 | 87% | 0% | 0% | 0% | 17% | 6% | 0% | 13% | 37% | 0% | 0% | 47% | 0% | 0% | 11% | 99.9% | 22% | 0% | 0% | 20%
Fc1ccc(-c2ncn(C3CCNCC3)c2-c2ccnc(Oc3ccc(-c4ccccc4)cc3)n2)cc1 [SB-245391] | 42% | 13% | 0% | 19% | 19% | 0% | 15% | 22% | 8% | 32% | 84% | 0% | 54% | 26% | 46% | 12% | 30% | 41% | 0% | 58%
O=C(Nc1n[nH]c2nc(-c3ccc(O)cc3)ccc12)C1CC1 [SB-710363] | 0% | 26% | 0% | 41% | 0% | 0% | 37% | 0% | 0% | 9% | 0% | 0% | 2% | 21% | 29% | 26% | 0% | 0% | 0% | 1%
COc1cc(Nc2ncc3c(C)nc(-c4cc5ccccc5[nH]4)n3n2)cc(OC)c1OC [GW869516] | 33% | 4% | 0% | 0% | 0% | 6% | 0% | 36% | 10% | 0% | 82% | 32% | 48% | 51% | 20% | 0% | 0% | 0% | 36% | 85%
Nc1ncnc2c1nc(-c1ccccc1)n2-c1ccccc1 [SKF-97293] | 0% | 37% | 48% | 36% | 50% | 2% | 22% | 0% | 15% | 68% | 54% | 9% | 51% | 35% | 50% | 23% | 44% | 36% | 4% | 0%
CN(C)S(=O)(=O)c1cc(-c2ccc3nccc(-c4cccc(S(N)(=O)=O)c4)c3c2)cnc1N [GSK1669921] | 8% | 87% | 0% | 48% | 4% | 3% | 18% | 47% | 26% | 13% | 23% | 0% | 8% | 0% | 6% | 29% | 92.7% | 7% | 9% | 17%
COc1cccc(NC(=O)NC2CCN(c3ccnc(Nc4cc(OC)c(OC)c(OC)c4)n3)C2)c1 (centres unmarked) [GSK1379763] | 0% | 54% | 63% | 89% | 3% | 3% | 20% | 5% | 1% | 20% | 38% | 0% | 3% | 0% | 88% | 43% | 20% | 0% | 20% | 0%
Cc1ccc(C)c(NC(=O)NC2CCN(c3ccnc(Nc4ccc(F)cc4)n3)C2)c1 (centres unmarked) [GSK1379720] | 4% | 0% | 51% | 65% | 14% | 0% | 15% | 13% | 16% | 36% | 48% | 0% | 0% | 0% | 10% | 0% | 0% | 45% | 4% | 0%
CN1CCN(CCCNc2nccc(-c3c(-c4ccc(F)cc4)nn4cc(C(F)(F)F)ccc34)n2)CC1 [GW621581] | 0% | 0% | 11% | 5% | 1% | 0% | 0% | 0% | 14% | 28% | 12% | 0% | 20% | 0% | 8% | 0% | 8% | 0% | 0% | 0%
